Screening data deposited in PubChem by National Center for Advancing Translational Sciences (NCATS).
GPR32 ag: GPR32 (DRV1) agonism, beta-arrestin recruitment. O75388. CHO-K1 GPR32 beta-arrestin PathHunter luminescence, 90 min; zero percent set by DMSO-only wells. activation, % at 76.9 µM. 48,000 tested, 2.5% active;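 active means activation of at least 60% and not above a set upper limit, about 1 call in 100 departs from these limits; inconclusive means activation of 40% to 60%, or above that upper limit; inactive means activation under 40%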; further: 0% is about no effect
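Using DMSO wells as EC0, agonist-induced signal was taken as chemiluminescence from beta-Gal reconstituted upon beta-arrestin recruitment to GPR32 in CHO-K1 cells after 90 min compound treatment.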
FH mod: Identification of activators of human fumarate hydratase by quantitative high-throughput screening | FH coupled MDH/diaphorase resazurin fluorescence, 15 min | Potency, µM (titrated, usually from 79.9 µM), without a hit: at the highest dose activity change, negative = inhibition, usual class: inhibitors | 54,000 tested, 0.22% active; further: potency means the concentration at half of the fitted maximal effect; on the % scale 0 is the no-effect control and ±100 the full control effect; the screen sought activators but most active calls are inhibition curves; nearly all actives have a fitted effect of over 45% in size
Target sequence (P07954 whole entry, looked up): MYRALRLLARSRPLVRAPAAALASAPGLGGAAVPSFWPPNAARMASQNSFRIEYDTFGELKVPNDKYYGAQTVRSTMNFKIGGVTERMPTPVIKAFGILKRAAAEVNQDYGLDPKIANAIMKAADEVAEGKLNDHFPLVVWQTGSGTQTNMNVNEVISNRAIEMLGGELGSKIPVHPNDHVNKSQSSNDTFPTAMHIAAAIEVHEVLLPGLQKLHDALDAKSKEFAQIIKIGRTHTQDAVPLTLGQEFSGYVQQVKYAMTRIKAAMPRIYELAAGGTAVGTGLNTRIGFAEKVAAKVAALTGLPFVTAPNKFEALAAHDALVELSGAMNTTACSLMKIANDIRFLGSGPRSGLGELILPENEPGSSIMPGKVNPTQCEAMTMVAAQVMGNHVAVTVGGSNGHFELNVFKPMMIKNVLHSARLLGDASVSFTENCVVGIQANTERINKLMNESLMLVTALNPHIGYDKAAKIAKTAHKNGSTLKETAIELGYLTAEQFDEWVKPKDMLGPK
NTMT1 inh: blocks human N-terminal methyltransferase 1 activity | Potency, µM (series often up to 114 µM), for inactives: at the top dose activity change, negative = inhibition, usual class: inhibitors | 59,000 tested, 2.5% active | Q9BV86 | NTMT1 MTase-Glo SAH luminescence, purified enzyme;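 further: potency means the concentration at half of the fitted maximal effect; plate controls were DMSO vehicle for no effect and no enzyme for full effect; nearly all actives have a fitted effect of over 65% in size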
Target sequence (Q9BV86 whole entry, looked up): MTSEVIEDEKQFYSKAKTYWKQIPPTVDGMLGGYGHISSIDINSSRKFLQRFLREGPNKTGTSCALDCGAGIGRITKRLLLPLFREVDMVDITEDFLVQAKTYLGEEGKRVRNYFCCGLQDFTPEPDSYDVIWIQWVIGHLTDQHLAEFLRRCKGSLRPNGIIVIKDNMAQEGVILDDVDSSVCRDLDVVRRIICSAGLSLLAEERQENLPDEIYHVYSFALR
HTT-AS act: HTT-AS promoter activation. 48,000 tested, 0.24% active. Potency, µM (titrated, usually from 57.5 µM), without a hit: at the highest dose activity change, positive = activation, usual class: activators. HEK293 HTT-AS promoter firefly luciferase reporter, 24 h; response scale: percent change from vehicle, -100% = no light. AID 1508624; further: potency means the concentration at half of the fitted maximal effect; nearly all actives have a fitted effect of over 55% in size
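Firefly luciferase signal from promoter-reporter HEK293 cells was scaled between vehicle (0%) and zero RLU (-100%). Compounds were tested at final concentrations of up to 57.5 uM over 24 h at 37 degrees C. PTC124 at 50 uM final served as control inhibitor.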
HTT prom inh: HTT promoter inhibition | 48,000 tested, 0.93% active | Potency, µM (series often up to 57.5 µM), for the others: top-dose activity change, negative = inhibition, actives largely listed as inhibitors | HEK293 HTT promoter firefly luciferase reporter, 24 h; further: potency means the concentration at half of the fitted maximal effect; nearly all actives have a fitted effect of over 50% in size
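Firefly luciferase readout (Dual-Glo, 10 min RT) after 24 h, 37 °C compound exposure (final up to 57.5 uM) of HEK293 reporter cells cultured 24 h beforehand; PTC124 at 50 uM final as control inhibitor; activity scaled vehicle 0%, zero RLU -100%.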
An asterisk follows results filed as active; ? = inconclusive; nt = no result shown; ! = repeats disagree; [ ] = remark or other dose. Compounds with a hit are over-represented: about 4.7% of the library has one in this group of screens. Unless noted, the call rests on the fitted dose curve; in most records, active means well fitted curve in the direction sought with a large enough effect; inconclusive means small, poorly fitted or top-dose-only effect, or another doubt; inactive means no such curve, though single readings can be large; an effect the other way counts as inactive or inconclusive.

SMILES	GPR32 ag	FH mod	NTMT1 inh	HTT-AS act	HTT prom inh
COc1ccc(CCNC(=O)c2ccc3[nH]c(C)c(C)c3c2)cc1OC	113.4*	?	-29.9%	2.3%	?
Cc1ccccc1NC(=O)c1c(NC(=O)C(F)(F)F)sc2c1CCCCC2	20.0	?	-5.9%	-96.1%	2µM*
Cc1c(C(N)=O)nnn1-c1ccc(Br)cc1	20.2	?	15.9%	0.0%	13.9%
COc1ccc(NC(=O)CN2C(=O)C(C)(C)c3ccccc32)cc1Cl	103.0*	-17.9%	-2.3%	-12.2%[11.5 µM]	?
CCc1ccc(NC(=O)c2ccc(F)c(S(=O)(=O)N3CCc4ccccc4C3)c2)cc1	-9.5	-19.2%	-6.2%	-19.7%	25.1µM*
COc1ccc(N2CCN(C(=O)Cc3c(C(=O)O)c(C)cn3C)CC2)cc1	-4.3	2.7%	-2.5%	-17.2%	-16.3%
CCOc1ccccc1N(CC)C(=O)c1cc2c(=O)n(CC)c3ccccc3c2s1	-26.7	?	-8.5%	-48.2%	?
COc1nnc(-c2ccc(N3CCCCC3)c(NC(=O)c3ccccc3Cl)c2)c2ccccc12	-5.2	-18.2%	?	-87.0%	11.2µM*
COC(=O)Nc1nc2ccc(C(=O)c3cccs3)cc2[nH]1	5.1	-14.9%[53.3 µM]	28.2µM*!	-9.2%	-1.8%
Cc1cc(-c2nnc3n2CCCCC3)c(C)n1-c1ccncc1	nt	nt	4.3%[57.5 µM]	nt	nt
CCS(=O)(=O)N1CCc2cc(C(=O)Nc3cccc(C)c3C)ccc21	7.5	3.1%	-2.1%	28.4%	23.6%
CCC(Cc1ccccc1)NC(=O)Cn1nc(C)n2c(cc3occc32)c1=O (centres undefined)	-9.5	-1.9%	89.1µM*	-11.6%	-10.3%
Cc1nc2nncn2c(NCc2ccc(Cl)cc2)c1C	76.3*	-6.7%	6.4%	-49.4%	?
Cc1cc2c(s1)c1cnn(Cc3cc(F)ccc3C)c(=O)c1n2C	nt	nt	15.9%	nt	nt
CCOC(=O)c1ccc(NC(=O)CCc2c(C)n(CC)c3cc(-c4ccccc4OC)nn3c2=O)cc1	-10.7	-3.2%	5.0%	-6.2%	-2.0%
O=C(C1CCN(c2ncnc3c2nc2n3CCCCC2)CC1)N1CCN(c2cccc(Cl)c2)CC1	-5.1	?	-9.2%	-47.8%	?
CC(C)C[C@@H](C(=O)N[C@@H](Cc1ccc(OCc2ccccc2)cc1)C(=O)NC(C)(C)C)N(C)Cc1ccc(C(C)(C)C)cc1	nt	0.9%	3.2%[57.5 µM]	nt	nt
Cc1ccc2c(=O)cc(C(=O)Nc3ccc(S(=O)(=O)N4CCCCCC4)cc3)oc2c1	-0.4	-1.7%	21.8%	-9.1%	7.3%
COC(=O)c1c(C)oc2ccc(N(C(=O)c3ccncc3)S(=O)(=O)c3cc(C)c(C)cc3C)cc12	-1.4	-29.2%	14.3%	-59.8%	12.6µM*
O=C(Nc1nc2nc(-c3ccccc3)cc(=O)n2[nH]1)c1ccc(Cl)cc1	7.1	3.9%	50.1µM*	-14.6%	-12.2%
CCc1ccccc1NC(=O)CSc1nnc(COc2ccccc2Cl)o1	69.1*	-25.7%	5.9%	-2.9%	?
CC(=O)c1ccc(NC(=O)CC2Nc3cccc4cccc(c34)NC2=O)cc1 (centres undefined)	32.5	?	?	-23.6%	-28.2%
Cc1c(Cl)cccc1NS(=O)(=O)c1ccc(-c2cnc(C3CC3)o2)cc1	-4.2	?	-7.4%	-42.1%	?
Cc1ccc(Nc2nc3nonc3nc2Nc2cccc(C(F)(F)F)c2)cc1Cl	15.6	?	23.0%	-91.0%	1.26µM*
Cc1cc(N[S+](=O)([O-])c2ccc(NC(=O)Cc3ccc4c(c3)CCCC4)cc2)no1	nt	nt	2.9%	nt	nt
SMILES	GPR32 ag	FH mod	NTMT1 inh	HTT-AS act	HTT prom inh
C=C1CCC[C@]2(C)C[C@]3(O)OC(=O)C(C)=C3C[C@@H]12	nt	-9.7%	0.0%[57.5 µM]	nt	nt
COc1ncc(-c2ccc3c(Nc4cc(Oc5cc(F)cc(F)c5)cc(C(=O)O)c4)c(S(=O)(=O)NC4CC4)cnc3c2)c(OC)n1	nt	-1.2%	11.2µM*!	nt	nt
COc1ccccc1Nc1c2c(nc3ccc(NC(=O)c4ccc(N(C)C)cc4)cc13)CCCC2	-34.9	?	-2.0%	-42.4%	?
O=C(COc1ccc(Cl)cc1)Nc1sc2c(c1C(=O)Nc1cccc(Cl)c1)CCCC2	-1.2	3.0%	25.1µM*	-10.0%	-4.4%
CCn1ccc2c(OCC(=O)Nc3ccccc3C(F)(F)F)cccc2c1=O	84.9*	4.6%	1.6%	-34.5%	?
COc1ccc(NC(=O)c2c(NC(=O)COc3ccccc3)sc3c2CCCCC3)cc1	14.7	3.6%	4.4%	-5.4%	-5.8%
CC(C)(C)C1CCc2oc3ccc(NS(=O)(=O)c4ccc(C(=O)O)cc4)cc3c2C1 (centres undefined)	47.2	?	50.1µM*	-10.6%	-9.4%
CCOc1cccc(C(=O)Nc2nc3c(s2)CC(C(C)(C)C)CC3)c1 (centres undefined)	-11.9	-40.0%	?	-7.4%	-4.8%
CN1CCN(c2nc3c(S(=O)(=O)c4ccc(Cl)cc4)nnn3c3ccsc23)CC1	0.0	-9.5%	79.4µM*	-9.3%	-2.7%
Cc1cccc(NC(=O)c2c(Br)sc3c2CCCC3)c1	-8.5	-14.7%	7.2%	-24.4%	-28.4%
O=C(O)c1cc(-c2c(-c3ccccc3)nn3ccccc23)n[nH]c1=O	nt	-0.3%	-6.0%[57.5 µM]	nt	nt
COc1ccc2c(c1)CCc1c(C(=O)Nc3cnn(Cc4ccc(Cl)cc4Cl)c3)noc1-2	-20.4	?	?	-4.1%	-11.5%
Cc1ccc(C)c(NC(=O)NCc2ccc3c(c2)CCN3C(=O)c2ccccc2)c1	11.0	-5.5%	5.8%	-27.1%	?
CCOc1ccccc1CNC(=O)CCc1c(C)nn(-c2ccc(N3CCCC3)nn2)c1C	-5.7	nt	nt	nt	nt
NC(=O)c1nc(Nc2ccccc2)sc1NC(=O)c1c(F)cccc1F	-1.7	4.7%	-5.7%	?	13.8%
COc1ccc(Nc2nc3ccccc3nc2NS(=O)(=O)c2ccc(Cl)cc2)cc1OC	117.8*	-25.3%	-9.0%	-41.8%	?
CC(C)c1ccc(Nc2ncnc3c2nc2n3CCCC2)cc1	31.7	-7.5%	79.4µM*	?	-18.6%
CCCOc1ccccc1C(=O)Nc1nc2c(s1)CCCC2	-33.0	-14.7%	79.4µM*	-25.9%	-26.3%
